# mcGAS lum: blocks mouse cGAS activity; inhibition, % at 12.5 µM; recombinant cGAS, Kinase-Glo ATP depletion luminescence; hit rate 0.15% among 160,000; Q8C6L5;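 also: 0% = negative control wells and 100% = reference inhibitor with no enzyme activity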
# hcGAS inh: human cGAS inhibition. hit rate 0.081% among 290,000. recombinant h-cGAS, ATP depletion, Kinase-Glo luminescence. AID 1259398. inhibition, % at 12.5 µM;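 also: 0% = vehicle reaction and 100% = reaction without DNA for no activity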
# Target sequence (Q8N884 whole entry, looked up): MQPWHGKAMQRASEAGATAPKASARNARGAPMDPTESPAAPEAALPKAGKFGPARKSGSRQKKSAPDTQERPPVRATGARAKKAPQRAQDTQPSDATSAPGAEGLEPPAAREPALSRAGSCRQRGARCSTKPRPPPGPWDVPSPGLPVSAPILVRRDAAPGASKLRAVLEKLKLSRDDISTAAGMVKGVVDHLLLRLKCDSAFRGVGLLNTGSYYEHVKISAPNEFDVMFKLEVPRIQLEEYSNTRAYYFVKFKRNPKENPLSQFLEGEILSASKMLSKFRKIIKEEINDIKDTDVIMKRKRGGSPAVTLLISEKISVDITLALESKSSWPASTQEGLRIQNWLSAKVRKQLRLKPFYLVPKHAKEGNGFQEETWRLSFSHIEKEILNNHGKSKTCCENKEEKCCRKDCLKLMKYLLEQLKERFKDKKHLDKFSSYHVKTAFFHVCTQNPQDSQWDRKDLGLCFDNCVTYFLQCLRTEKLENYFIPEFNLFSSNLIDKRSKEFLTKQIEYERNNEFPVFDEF
# NPYLR7 agonist: mosquito NPYLR7 agonism | HEK293T NPYLR7/Galpha15, GCaMP6s calcium fluorescence | AID 1259423 | hit rate 0.15% among 270,000 | activation, % at 10 µM; in the data active = activation above about 40%;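 also: 0% = vehicle and 100% = reference agonist at the receptor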
# Starred values were filed as active, the others as inactive; . = no result shown; ! = not confirmed by another sample. Compounds with a hit are over-represented: about 0.24% of the library has one in this group of screens. Rule as the data show it, unless noted: active = inhibition above about 40%; inactive = the rest.
SMILES,mcGAS lum,hcGAS inh,NPYLR7 agonist
O=c1ccc(-c2ccco2)nn1Cc1ccc(F)cc1,.,-11.7,10.3
C=CCOc1ccc(C=C2COc3ccccc3C2=O)cc1OC,46.4*,-3.4,2.8
COc1ccc(-c2coc3cc(O)ccc3c2=O)c(OC)c1O,-2.5,-2.5,-3.9
Cc1ccccc1C1CCCN1C(=O)C(C)(C)NC(=O)c1cccs1 (centres undefined),.,50.2*,-2.5
CCOC(=O)C1=C(C)N(c2ccc3c(c2)OCCO3)C(=S)NC1c1ccc(OC)cc1OC (centres undefined),.,0.9,1.5
Cc1ccc2nc(Cn3cc(C(F)(F)F)cc(Cl)c3=O)cc(=O)n2c1,.,-1.3,3.1
COc1ccc(-c2cc3c(cn2)nc(NCc2cccc(C)c2)n3C)cn1,-8.0,-5.8,10.9
O=c1[nH]cnc2c1C(c1cccc([N+](=O)[O-])c1)c1c(nc[nH]c1=O)O2,-7.4,-8.0,-0.3
CO[C@@]1(NC(=O)CSCC#N)C(=O)N2C(C(=O)O)=C(CSc3nnnn3C)CSC21 (some centres undefined),.,-5.8,49.0*!
C=C(C)Cn1c(C(=O)N2CCN(C(=O)CCC(=O)OCC)C(C)C2)cc2ccoc21 (centres undefined),-6.5,-10.1,56.9*
CCOC(=O)c1c(N=Cc2nc(-c3ccccc3)oc2O)sc(C)c1C,-2.9,-5.3,-4.7
CN(C)c1ccc(/C=C2/C(=O)NC(=O)N(Cc3ccccc3)C2=O)cc1,-3.1,11.0,4.9
Cc1[nH]c(/C=C2\C(=O)Nc3ccc(S(=O)(=O)N(C)c4cccc(Cl)c4)cc32)c(C)c1C(=O)N1CCN(C)CC1,-1.3,-0.5,41.2
COc1cccc2c1C(=O)c1c(O)c3c(c(O)c1C2=O)C[C@@](O)(C(C)=O)C[C@@H]3OC1CC(N)C(O)C(C)O1 (some centres undefined),.,61.4*,-2.8
COCc1cc(C)nc(NN=Cc2ccc(-c3ccc(Br)cc3)o2)c1C#N,0.9,2.4,-24.8
Cc1ccc(-c2nc3nc(N)n(C)c(=O)c3[nH]c2=O)cc1,-8.0,-5.6,135.9*
Cc1cc(O)c(CN(C)C)c2c1C(=O)/C(=C/c1ccncc1)O2,-3.6,-4.3,16.1
C=CCNC(=O)CSc1nnc(-c2ccccc2)c2sc(C)nc12,-5.4,-5.2,0.1
CN1C(=C2C(=O)CC(C)(C)CC2=O)Sc2ccccc21,.,3.7,0.6
CC(C)CN(CCC(=O)Nc1ccc(F)cc1)c1nc(Cc2ccccc2)ns1,-3.9,-1.9,-4.1
COc1ccc(C(CNc2ncnc3sc4c(c23)CCCC4)N2CCOCC2)cc1OC (centres undefined),.,-7.0,-0.4
CCOc1ccc2nc3cc(N)ccc3c(N)c2c1,.,98.8*,72.0*
CCOC(=O)C(C#N)=CNc1cnccn1,-3.8,-1.5,11.3
O=C(C=Cc1ccccc1OC(F)F)c1ccc(F)cc1,43.0*,-5.2,-2.1
COc1ccc(CC2CN(C(=O)c3ccccc3Cl)CCO2)cc1 (centres undefined),.,0.3,3.5
SMILES,mcGAS lum,hcGAS inh,NPYLR7 agonist
CCCC[n+]1c(C)cc(C=C2Sc3ccccc3N2C)cc1C,.,-0.7,198.0*
CC(C)Cn1c(N)c(C(=O)CSc2nccn2C)c(=O)n(C)c1=O,-5.5,-4.2,-3.4
COc1cc(C=C2COc3ccccc3C2=O)ccc1OCC#N,38.0,-5.4,0.5
COc1ccc(-c2cc3ccc4c(c3oc2=O)CN(Cc2cccnc2)CO4)c(OC)c1,-0.1,1.0,-3.3
CC(C)NC[C@@H](O)c1ccc(O)c(O)c1,-6.2,-8.4,32.5
COc1cc(/C=C(/C#N)c2nc3cc(Cl)ccc3s2)ccc1O,.,-16.1,102.4*
O=C(COc1coc(CN2CCc3ccccc32)cc1=O)N1CCC(Cc2ccccc2)CC1,-7.5,-4.5,15.3
CC(C)(C)c1ccc(/C=C2\SC(=S)NC2=O)cc1,-1.1,6.5,-10.9
O=C1NC(=S)SC1=Cc1ccc(F)cc1,38.1,15.3,2.1
O=C(NCCCc1nc2ccccc2[nH]1)N1CCc2sccc2C1,.,6.4,-3.3
CC[n+]1c(-c2ccccc2)c2cc(N)ccc2c2ccc(N)cc21,.,55.8*!,-4.6
O=C(O)c1ccc([C@@H]2Nc3ccc(I)cc3[C@@H]3C=CC[C@@H]32)cc1,70.9*,28.4,10.3
O=C(O)c1c[nH]c2cc(C(F)(F)F)ccc2c1=O,-3.2,-4.8,-0.4
Cc1cc(S(=O)(=O)N2CCc3ccc(NC(=O)c4ccccn4)cc3C2)c(C)s1,.,-10.0,3.9
O=C1c2ccccc2-c2nn(CN3CCN(c4ccccc4)CC3)c3cccc1c23,4.4,14.5,87.7*
O=C(O)c1ccccc1OP(=O)(O)O,60.9*,5.1,-10.4
O=C(CCc1ccc(S(=O)(=O)N2CCCCC2)cc1)N1CCC(c2ccc(O)cc2)CC1,.,-6.0,12.2
COC(=O)c1c(C)cc(OC(=O)c2c(C)cc(O)c(C=O)c2O)c(C)c1O,-3.8,-3.7,.
Cc1cc(O)c(C=O)c(O)c1C(=O)O,.,55.7*,-12.5
CC(C)c1nc(NC(=O)CS(=O)(=O)C2CCCC2)n(C)n1,.,-10.0,2.5
O=C(C1=C(O)c2ccccc2S(=O)(=O)N1)c1ccc(Cl)s1,.,40.8*,5.0
CC(C)NCC(O)c1cc(O)cc(O)c1 (centres undefined),-5.3,-6.4,31.6
CC1(C)CC[C@]2(C)CC[C@]3(C)C(=CCC4[C@@]5(C)CC[C@H](O)C(C)(C)C5CC[C@]43C)C2C1 (some centres undefined),-3.4,-5.2,.
N#CC(=Cc1c(F)c(F)c(F)c(F)c1F)c1ccccn1,-3.9,-0.6,99.4*
Fc1cccc(-c2nnn3c2nc(NCc2ccc(Cl)cc2)c2ccccc23)c1,-6.7,-6.1,-7.7
SMILES,mcGAS lum,hcGAS inh,NPYLR7 agonist
CCc1nc2ccc(C(=O)N3CCNC(=O)C3)cn2c1N(C)C(=O)Cc1ccccc1,-3.0,-6.3,16.1
COc1ccc(C=CC(=O)c2ccc(I)cc2)cc1O,24.9,-11.0,1.1
O=C(NCCN1CCCCC1)c1ccc(CSc2nc(Cl)cc(N3CCCC3)n2)cc1,-4.1,-5.6,4.9
COC(=O)C(C)Sc1nc2sc3c(c2c(=O)n1Cc1ccccc1)CCC3 (centres undefined),.,10.4,-6.5
Cc1cc(CO)c(OCCOCCOc2c(CO)cc(C)cc2CO)c(CO)c1,.,61.6*,-9.3
CCOc1cc(/C=C2\SC(=S)N(NC(=O)c3ccccc3O)C2=O)ccc1O,8.3,-7.9,59.1*
Cc1cc(C2=NNC(=NCc3ccco3)SC2)c(C)n1Cc1ccco1,-6.7,-4.3,10.3

# High-throughput results as filed in PubChem.
